Source: PubChem (National Center for Advancing Translational Sciences (NCATS))
D2 ag-1 – D2 dopamine receptor (human) agonism; HEK293 T-REx D2 cells, calcium flux agonist mode; P14416; AID 485358; 340,000 compounds, 0.53% hits; activation, % at 2 µM;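 active = activation over 3 SD above normal in the single-dose calcium agonist read, cut at about 30% in these data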
Target sequence (P14416 whole entry, looked up): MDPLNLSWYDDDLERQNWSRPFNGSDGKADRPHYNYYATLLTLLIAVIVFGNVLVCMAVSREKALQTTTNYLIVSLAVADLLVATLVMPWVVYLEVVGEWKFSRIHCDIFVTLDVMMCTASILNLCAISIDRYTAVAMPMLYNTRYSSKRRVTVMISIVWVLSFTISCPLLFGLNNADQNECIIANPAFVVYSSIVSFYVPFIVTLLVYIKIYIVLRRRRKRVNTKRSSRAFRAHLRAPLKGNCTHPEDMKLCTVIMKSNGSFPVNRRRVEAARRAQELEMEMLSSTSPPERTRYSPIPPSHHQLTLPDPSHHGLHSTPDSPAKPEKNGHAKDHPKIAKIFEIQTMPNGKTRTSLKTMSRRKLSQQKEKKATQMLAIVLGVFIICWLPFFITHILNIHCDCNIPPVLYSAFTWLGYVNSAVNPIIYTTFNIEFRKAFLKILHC
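Calcium-flux readout, 1 cycle/sec over 180 s following compound pin transfer, in inducible HEK293 Trex D2 cells (force-coupled); dopamine controls included. Positive calcium responses during this window marked compounds as potential agonists.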
D2 ag-2 – human D2 receptor agonism in beta-arrestin assay; AID 624465; P14416; DiscoveRx PathHunter D2 beta-arrestin, luminescence, 90 min; 100% = 57 uM dopamine signal; activation, % (test concentration not listed); 360,000 compounds, 0.084% hits; in the data active = activation above about 40%; inconclusive = between about 15% and that limit
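Agonist mode: compounds alone added to overnight-plated D2 PathHunter cells for 90 min at 37 C, with 57 uM final dopamine (EC100) defining full response. Beta-arrestin recruitment detected by chemiluminescent reagent, read after 1 h at ambient temperature.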
D2 antagonist – D2 dopamine receptor (human) antagonism; P14416; HEK293 TREx D2 cells, calcium flux, dopamine EC80; inhibition, % at 10 µM; 340,000 compounds, 2% hits; in the data active = inhibition above about 30%; inactive = below that, where a call was filed
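Dopamine at EC80 is the agonist stimulus; test compounds precede it by 180 s. Calcium flux read kinetically in a force-coupled, inducible HEK293 T-REx D2 cell line.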
LDHA block – blocks human lactate dehydrogenase A | purified LDHA, NADH/diaphorase-resazurin fluorescence; hits give low values | 480,000 compounds, 0.15% hits | activity change, % (values are at about 110 or 230 µM) | AID 1347041 | P00338; in the data active = activity change below about -30%; inconclusive = mostly about -25% to -30%
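Enzyme activity of human lactate dehydrogenase 5 (2 nM; 0.06 mM NADH, 0.2 mM pyruvate, 5 min, RT) is measured via a resazurin/diaphorase fluorescence readout of residual NADH.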
D2 PAM-1 – human D2 receptor positive allosteric modulation. potentiation, % (test concentration not listed). AID 624464. DiscoveRx D2 beta-arrestin cells, luminescence, 90 min; 100% = 57 uM dopamine signal. P14416. 360,000 compounds, 0.23% hits; in the data active = potentiation above about 50%; inconclusive = mostly about 30% to 49%
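PathHunter beta-arrestin assay in DiscoveRx D2 cells. Compounds were added with an EC20 of dopamine (50 nM final) for 90 min at 37 deg C. Luminescence was read 1 h after detection reagent, with 57 uM dopamine as the EC100 control.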
D2 PAM-2 – positively modulates the human D2 dopamine receptor allosterically. 340,000 compounds, 0.34% hits. P14416. HEK293 T-REx D2, calcium flux, EC20 dopamine potentiation. AID 485347. potentiation, % at 10 µM;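 active = potentiation over 3 SD above the plate norm, cut at about 30% in these data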
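Tetracycline-induced Hek293 Trex D2 cells, force-coupled to calcium, loaded with no-wash calcium dye. Compound added with 180 s kinetic read for agonism, then EC20 dopamine and a further 180 s read for potentiation.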
D3 ag – confirmation of human D3 dopamine receptor agonists, beta-arrestin; shares compounds with D2 ag-1; DiscoveRx D3 beta-arrestin cells, luminescence, 90 min; Potency, µM (highest dose often 76.9 µM), hits mostly activators; 2,300 compounds, 4% hits; also: nearly all actives have a fitted effect of over 70% in size
D2 ag-3 – activates human D2 dopamine receptor in D3 counterscreen; AID 720507; Potency, µM (series often up to 76.9 µM), usual class: activators; 2,300 compounds, 5.9% hits; shares compounds with D2 ag-1; DiscoveRx PathHunter D2 beta-arrestin, luminescence, 90 min; response scale: percent relative to full dopamine signal; also: nearly all actives have a fitted effect of over 70% in size
Hits are given with their value. This is a sample that favours compounds with a hit; in the whole collection about 2.1% have one here. Unless noted, calls follow the shape of the dose curve; as a rule, active = well fitted activation curve with a large enough effect; inconclusive = small, poorly fitted or top-dose-only effect; inactive = flat fitted curve, though single readings scatter.

For c1ccc(-c2nnc(CN3CCCCC3)o2)cc1 the results were D2 ag-1 inactive, D2 ag-2 inactive, D2 antagonist inactive, LDHA block inactive, D2 PAM-1 inactive and D2 PAM-2 inactive.
Screening Nc1nonc1-c1nc2ccccc2n1CC(=O)Nc1ccc(F)cc1 returned D2 ag-1 inactive, LDHA block inactive and D2 PAM-2 inactive.
`COc1ccc2oc(C(=O)Nc3cccc(S(=O)(=O)N4CCOCC4)c3)c(C)c2c1` gave D2 ag-1 inactive, D2 ag-2 inactive, D2 antagonist inactive, LDHA block inactive, D2 PAM-1 inactive, D2 PAM-2 inactive, D3 ag inactive and D2 ag-3 inactive.
Cn1c(SCc2coc(-c3cccs3)n2)nnc1-c1ccccc1 was read as LDHA block inactive.
Cc1ccccc1NC(=O)COc1coc(CN2CCN(Cc3ccccc3)CC2)cc1=O was read as D2 ag-1 73.6, D2 ag-2 inactive, D2 antagonist inactive, LDHA block inactive, D2 PAM-1 inactive, D2 PAM-2 inactive, D3 ag inactive and D2 ag-3 inactive.
`Cc1ccccc1COC(=O)C1Cc2ccccc2C(=O)O1` (stereo not drawn) gave LDHA block inactive.
Screening CCOC(=O)CNC(=O)Cn1cnc2c(nnn2-c2ccccc2)c1=O returned D2 ag-1 inactive, D2 ag-2 inactive, D2 antagonist inactive, LDHA block inactive, D2 PAM-1 inactive and D2 PAM-2 inactive.
For Nc1ccc(-c2nc3cc([N+](=O)[O-])ccc3o2)cc1 the results were D2 ag-1 inactive, D2 ag-2 inactive, D2 antagonist inactive, LDHA block inactive, D2 PAM-1 inactive, D2 PAM-2 inactive, D3 ag inactive and D2 ag-3 inactive.
For O=C(c1ccc(F)c(S(=O)(=O)N2CCOCC2)c1)N(c1ccccc1)c1ccccn1 the results were D2 ag-2 inactive, LDHA block inactive, D2 PAM-1 inactive, D3 ag inactive and D2 ag-3 inconclusive.
For CCCN(CCC)c1ccc(NC(=O)c2ccccc2Cl)cc1C(=O)O the results were LDHA block inactive.
For CN(Cc1cccs1)C(=O)CCNS(=O)(=O)c1ccc(Br)cc1 the results were D2 ag-1 inactive, D2 ag-2 inactive, D2 antagonist inactive, LDHA block inactive, D2 PAM-1 inactive, D2 PAM-2 inactive, D3 ag inactive and D2 ag-3 inactive.
`COC(=O)C1CCN(Cc2nnc(-c3ccccc3)o2)CC1` gave D2 ag-1 45.0, D2 ag-2 inconclusive, D2 antagonist 65.6, LDHA block inactive, D2 PAM-1 inactive, D2 PAM-2 inactive, D3 ag 3.98µM and D2 ag-3 inactive.
For COc1ccc(OCC(O)CN2CCN(c3ccccc3)CC2)cc1 (stereo not drawn) the results were D2 ag-1 89, D2 ag-2 inconclusive, D2 antagonist inactive, LDHA block inactive, D2 PAM-1 inactive, D2 PAM-2 inactive, D3 ag inconclusive and D2 ag-3 inconclusive.
COc1ccccc1NC(=O)c1ncoc1-c1cccc(Cl)c1 was read as LDHA block inactive.
`CC(C)CC(=O)Nc1ccccc1N1CCN(c2ccccc2)CC1` gave D2 ag-1 inactive, D2 ag-2 inactive, D2 antagonist inactive, LDHA block inactive, D2 PAM-1 inactive and D2 PAM-2 inactive.
`CCCN(CCC)CCOc1cc(C)ccc1C(C)C` gave D2 ag-2 inconclusive, LDHA block inactive, D2 PAM-1 inactive, D3 ag inactive and D2 ag-3 inconclusive.
Screening O=C(NCCN1CCN(c2ccccc2)CC1)c1cccc(Cl)c1 returned D2 ag-1 46.0, D2 ag-2 inactive, D2 antagonist 70.4, LDHA block inactive, D2 PAM-1 inactive, D2 PAM-2 inactive, D3 ag inconclusive and D2 ag-3 inactive.
For O=C(NCCCN1CCN(c2cccc(Cl)c2)CC1)c1cccc(N2CCCC2=O)c1 the results were D2 ag-1 48.0, D2 ag-2 inactive, D2 antagonist inactive, LDHA block inactive, D2 PAM-1 inactive, D2 PAM-2 inactive, D3 ag inactive and D2 ag-3 inactive.
`Cc1cc(Cl)ccc1OC(=O)/C(C#N)=C/c1ccc(Cl)cc1` gave LDHA block inactive.
For Cc1ccc(CNC(=O)COC(=O)c2ccc3c(c2)NC(=O)CS3)cc1 the results were LDHA block inactive.
CC(COc1ccccc1)NC(C)C(O)c1ccc(O)cc1 (stereo not drawn) was read as D2 ag-1 77.1, D2 ag-2 inactive, D2 antagonist 90.3, LDHA block inactive, D2 PAM-1 inactive, D2 PAM-2 inactive, D3 ag inactive and D2 ag-3 inactive.
Screening Cc1ccc(NC(=O)CN2CCc3ccccc3C2)cc1S(=O)(=O)N(C)C returned D2 ag-1 47, D2 ag-2 inactive, D2 antagonist inactive, LDHA block inactive, D2 PAM-1 inactive, D2 PAM-2 inactive, D3 ag inactive and D2 ag-3 inactive.
CNC[C@H](O)c1cccc(O)c1 was read as D2 ag-1 76.8, D2 ag-2 inactive, D2 antagonist 90.9, LDHA block inactive, D2 PAM-1 inactive, D2 PAM-2 inactive, D3 ag inactive and D2 ag-3 inconclusive.
`Cc1cc(/C=C/C(=O)c2ccc(F)cc2)cc(C)c1O` gave LDHA block inactive.
Cc1ccccc1C(C)NC(=O)c1ccc2c(c1)NC(=O)CS2 (stereo not drawn) was read as LDHA block inactive.
Screening O=S(=O)(Cc1ccccc1)N1CCC(N2CCN(c3ccccc3)CC2)CC1 returned D2 ag-1 82.6, D2 ag-2 inconclusive, D2 antagonist 88.6, LDHA block inactive, D2 PAM-1 inactive, D2 PAM-2 inactive, D3 ag inconclusive and D2 ag-3 inconclusive.
